Assay results published in PubChem BioAssay AID1345085 (National Center for Advancing Translational Sciences (NCATS), 2018).
Results filed as inconclusive are left out. Values without a mark were called inactive. The source made the active and inactive calls. Calls follow the shape of the dose curve; as a rule, active = well fitted cell-killing curve with a large enough effect; inconclusive = small, poorly fitted or top-dose-only effect, or effect the other way; inactive = no such curve, though single readings can be large or run the other way. *1 amine or outer side, *2 acyl side, *3 side chain or, on linkers, in order; H or OH if unused. Where a SMILES comes first, the peptide text is derived from it. Bridges are numbered along the chain shown (N, C = ends). Roman numbers before positions name the chains, in order. [ ]: non-standard residue; d: D form. Actinocin(9to1) = Cc1c2oc3c(C)ccc(C(=O)[*:1])c3nc-2c(C(=O)[*:2])c(N)c1=O; NMeV = CN[C@H](C(=O)O)C(C)C; Sar = CNCC(=O)O

These molecules were tested on Tov-21-G (assay: Confirmatory qHTS for gynecologic anti-cancer compounds from libraries of approved drugs and bioactive compounds). Details: gynecologic cancer cell panel viability, ATPlite luminescence, 48 h; series mostly up to 57.7 µM; activity change, negative = viability loss: at the top concentration.
Method in brief: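 Viability is measured as ATP-dependent luciferase light using ATPlite, read 15 min after reagent addition at room temperature. Compounds, in DMSO, span 57.5 uM down to 0.977 nM over 11 threefold steps for 48 h.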
% is scaled to controls: 0 for no effect and ±100 for the full control effect; potency is read from the fitted curve at half-maximal effect.
Also: nearly all actives have a fitted effect of over 55% in size.

Row | Compound | Potency | activity change, negative = viability loss
1 | Cc1ccn(-c2ccc(-c3ncco3)cc2)c(=O)c1-c1ccc2nc(N)ncc2c1 | 6110 nM (active) | 
2 | O=C(CCCCCCC(=O)Nc1ccccc1)NO | 4850 nM (active) | 
3 | CC[C@]1(O)C[C@H]2CN(CCc3c([nH]c4ccccc34)[C@@](C(=O)OC)(c3cc4c(cc3OC)N(C=O)[C@H]3[C@@](O)(C(=O)OC)[C@H](OC(C)=O)[C@]5(CC)C=CCN6CC[C@]43[C@@H]65)C2)C1 | 611 nM (active) | 
4 | Nc1ccc(-c2ccc3ncc4ccc(=O)n(-c5cccc(C(F)(F)F)c5)c4c3c2)cn1 | 3430 nM (active) | 
5 | COc1cc(N2CCC(N(C)C)CC2)ccc1Nc1ncc(Cl)c(Nc2ccccc2P(C)(C)=O)n1 | 1720 nM (active) | 
6 | CC(=O)OC12COC1CC(O)C1(C)C(=O)C(O)C3=C(C)C(OC(=O)C(O)C(NC(=O)OC(C)(C)C)c4ccccc4)CC(O)(C(OC(=O)c4ccccc4)C21)C3(C)C (stereo unspecified) |  | -6.62%
7 | CCn1c(-c2nonc2N)nc2c(C#CC(C)(C)O)ncc(OCC3CCCNC3)c21 (stereo unspecified) | 30.6 nM (active) | 
8 | CCN(CC)CCCC(C)Nc1c2ccc(Cl)cc2nc2ccc(OC)cc12 (stereo unspecified) | 30600 nM (active) | 
9 | Cc1c2oc3c(C)ccc(C(=O)N[C@@H]4C(=O)N[C@H](C(C)C)C(=O)N5CCC[C@H]5C(=O)N(C)CC(=O)N(C)[C@@H](C(C)C)C(=O)O[C@@H]4C)c3nc-2c(C(=O)N[C@@H]2C(=O)N[C@H](C(C)C)C(=O)N3CCC[C@H]3C(=O)N(C)CC(=O)N(C)[C@@H](C(C)C)C(=O)O[C@@H]2C)c(N)c1=O (I: T[dV]P[Sar][NMeV] / II: T[dV]P[Sar][NMeV]; ester I:1-I:C, II:1-II:C; linker I:N-II:N via Actinocin(9to1)) | 685 nM (active) | 
10 | Nc1ccc(C(=O)Nc2cccc(-c3nc(N4CCOCC4)c4oc5ncccc5c4n3)c2)cn1 | 6110 nM (active) | 
11 | CCc1nc(C(N)=O)c(Nc2ccc(N3CCC(N4CCN(C)CC4)CC3)c(OC)c2)nc1NC1CCOCC1 | 2670 nM (active) | 
12 | CC(C)C[C@H](NC(=O)[C@H](Cc1ccccc1)NC(=O)c1cnccn1)B(O)O | 96.8 nM (active) | 
13 | Cc1cc(SCc2sc(-c3ccc(C(F)(F)F)cc3)nc2C)ccc1OCC(=O)O |  | 1.34%
14 | Cc1cc(C2CCCCC2)n(O)c(=O)c1 | 17700 nM (active) | 
15 | O=C(NOC[C@H](O)CO)c1ccc(F)c(F)c1Nc1ccc(I)cc1F | 1720 nM (active) | 
16 | CNC(=O)c1nn(C)c2c1C(C)(C)Cc1cnc(Nc3ccc(N4CCN(C)CC4)cc3)nc1-2 | 122 nM (active) | 

Row | Compound | Potency | activity change, negative = viability loss
17 | COc1cc2nccc(Oc3ccc(NC(=O)Nc4cc(C)on4)c(Cl)c3)c2cc1OC | 19300 nM (active) | 
18 | CN1CCCC(n2nc(Cc3ccc(Cl)cc3)c3ccccc3c2=O)CC1 (stereo unspecified) | 30600 nM (active) | 
19 | COc1ccc(-c2ccc3c(N4CCOCC4C)nc(N4CCOCC4C)nc3n2)cc1CO (stereo unspecified) |  | -33.8%
20 | Fc1cc(-c2cccc3ncc(-c4cnn(C5CCNCC5)c4)nc23)cc(F)c1CN1CCOCC1 | 12200 nM (active) | 
21 | CNC1CCC(N(Cc2cccc(-c3ccncc3)c2)C(=O)c2sc3ccccc3c2Cl)CC1 (stereo unspecified) | 19300 nM (active) | 
22 | Cc1csc(NC(=O)c2sc3nc4c(c(C(F)(F)F)c3c2N)CCC4)n1 | 1930 nM (active) | 
23 | CCC(=O)N1CCN(c2ccc(-n3c(=O)ccc4cnc5ccc(-c6cnc7ccccc7c6)cc5c43)cc2C(F)(F)F)CC1 | 314 nM (active) | 
24 | CC(C)c1nn(-c2c(Cl)cccc2Cl)c2nc(Cc3ccc(OCCO)cc3)[nH]c(=O)c12 | 86.3 nM (active) | 
25 | COc1cc(Nc2ncc(F)c(Nc3ccc4c(n3)N(COP(=O)(O)O)C(=O)C(C)(C)O4)n2)cc(OC)c1OC | 1370 nM (active) | 
26 | CCc1c2c(nc3ccc(OC(=O)N4CCC(N5CCCCC5)CC4)cc13)-c1cc3c(c(=O)n1C2)COC(=O)[C@]3(O)CC | 21700 nM (active) | 
27 | O=C1NC(=O)C(c2cnc3ccccn23)=C1c1cn2c3c(cccc13)CN(C(=O)N1CCOCC1)CC2 | 544 nM (active) | 
28 | C=CC(=O)Nc1cccc(Oc2nc(Nc3ccc(N4CCN(C)CC4)cc3)ncc2Cl)c1 | 3850 nM (active) | 
29 | COc1cc(N2CCC(N3CCN(C)CC3)CC2)ccc1Nc1ncc(Cl)c(Nc2ccccc2S(=O)(=O)C(C)C)n1 | 6110 nM (active) | 
30 | CC(=O)O[C@H]1C(=O)[C@@]2(C)[C@H]([C@H](OC(=O)c3ccccc3)[C@]3(O)C[C@H](OC(=O)[C@H](O)[C@@H](NC(=O)c4ccccc4)c4ccccc4)C(C)=C1C3(C)C)[C@]1(OC(C)=O)CO[C@@H]1C[C@@H]2O |  | 0.907% [at 11 µM]
31 | CN1CCN(Cc2ccc(NC(=O)Nc3ccc(Oc4cc(NC(=O)C5CC5)ncn4)cc3)cc2C(F)(F)F)CC1 | 432 nM (active) | 
